PubChem BioAssay
Activity calls are given as the source filed them. Unless noted, the rule behind the calls is not given here.

How the values were obtained:
[1] = system: Wnt5a (protein binding on small-molecule microarray); assay: Wnt5a binders on small-molecule microarray, primary screen, biophysical, 635/667 nm fluorescence (AID 1142); details: 635 nm fluorescence, higher = more signal;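 note: fluorescence read at 667 nm with signal to noise per printed feature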
[2] = cell viability in Huh7 cells, primary screen, cytotoxicity control for HCV replication inhibitor project, CellTiter-Glo luminescence, basal, 48 h (AID 1143); details: Huh7 HCV replicon, higher = more signal, called active from +8 up or from −8 down;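 note: Huh7 hepatoma cells carrying a hepatitis C replication reporter with no stimulus; test concentration not given here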
[3] = P. aeruginosa biofilm formation inhibitors, primary screen, PAO1 strain, BacTiter-Glo luminescence, LB-PBS (AID 1144); details: 12 h, higher = more signal
[4] = CREB reporter modulators without forskolin, primary screen, cell-based, PC12, CRE-LacZ reporter, unstimulated (AID 1145); details: no forskolin, luminescence, 4.5 h, higher = more signal, called active from +8 up or from −8 down
[5] = CREB reporter modulators under forskolin, primary screen, cell-based, PC12, CRE-LacZ reporter, forskolin-stimulated (AID 1146); details: luminescence, 4.5 h, higher = more signal, called active from +8 up or from −8 down;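 note: PC12 cells with 6xCRE LacZ reporter stimulated by forskolin 10 µM; beta-galactosidase reporter signal reflecting CREB driven transcription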
[6] = molecular target: Streptavidin (Streptomyces avidinii) (UniProt P22629); assay: streptavidin binders on small-molecule microarray, primary screen, artefact control for SMM compound annotation, biophysical, 635/667 nm fluorescence (AID 1147); details: streptavidin binding, higher = more signal;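 note: signal reflects streptavidin binding to arrayed compounds as a control protein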
[7] = small-molecule binders of probe aInhba, primary screen, biochemical, small-molecule microarray, 635/667 nm fluorescence (AID 1148); details: higher = more signal;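 note: score merges 667nm spot fluorescence with signal-to-noise for antibody binding to printed compounds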
[8] = molecular target: Torsin-1A (Homo sapiens) (UniProt O14656); assay: torsin A binders from cell lysate, primary screen, small-molecule microarray, wild-type, 635/667 nm (AID 1149); details: COS7 hTOR1A-WT lysate, 635 nm fluorescence, higher = more signal
[9] = molecular target: Torsin-1A (Homo sapiens) (UniProt O14656); assay: small-molecule binders of mutant TOR1A in lysate, primary screen, cell lysate, small-molecule microarray, COS7 lysate, 635/667 nm fluorescence (AID 1150); details: COS7 hTOR1A mutant lysate, 635 nm fluorescence, higher = more signal;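 note: score pools 667 nm emission and signal to noise measuring lysate protein binding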
[10] = system: Sonic hedgehog protein (Shh); assay: small-molecule binders of Shh protein, primary screen, biochemical, small-molecule microarray, 635/667 nm fluorescence (AID 1151); details: small-molecule microarray binding, 635 nm fluorescence; higher = more signal;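 note: Shh protein binding to compounds spotted on small-molecule microarray slides; score combines spot fluorescence intensity with signal-to-noise across triplicate slides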

Torsin-1A (Homo sapiens), sequence (O14656 whole entry, looked up): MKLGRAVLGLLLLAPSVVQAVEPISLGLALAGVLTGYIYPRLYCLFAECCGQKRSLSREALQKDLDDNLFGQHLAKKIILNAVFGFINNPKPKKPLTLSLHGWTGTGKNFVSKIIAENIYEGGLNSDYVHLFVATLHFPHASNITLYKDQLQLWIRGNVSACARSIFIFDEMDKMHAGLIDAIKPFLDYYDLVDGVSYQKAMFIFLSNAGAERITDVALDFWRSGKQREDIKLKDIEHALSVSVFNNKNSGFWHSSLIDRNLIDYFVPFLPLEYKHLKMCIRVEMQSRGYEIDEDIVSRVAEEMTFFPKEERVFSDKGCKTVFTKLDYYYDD
Streptavidin (Streptomyces avidinii), sequence (P22629 whole entry, looked up): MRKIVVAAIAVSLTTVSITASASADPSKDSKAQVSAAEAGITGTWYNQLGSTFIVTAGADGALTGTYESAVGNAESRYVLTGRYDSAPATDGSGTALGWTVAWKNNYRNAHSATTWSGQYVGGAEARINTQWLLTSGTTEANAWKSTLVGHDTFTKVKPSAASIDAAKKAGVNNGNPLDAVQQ

Row | SMILES | composite z-score [1] | z-score [2] | z-score [3] | z-score [4] | z-score [5] | composite z-score [6] | composite z-score [7] | composite z-score [8] | composite z-score [9] | composite z-score [10]
1 | [N-]=[N+]=NCc1ccccc1[C@@H]1OC(c2ccc(OCCCO)cc2)=N[C@]1(Cc1ccccc1)C(N)=O | 0.601 | -1.72 (inactive) | -1.85 (inactive) | -1.19 (inactive) | -2.1 (inactive) | 2.03 | 0.228 | 0.162 | -0.106 | -0.315
2 | NC(=O)NCC#Cc1ccc2c(c1)[C@]1(C(=O)N2)[C@H](C(N)=O)[C@H]2C(=O)O[C@H](c3ccccc3)[C@H](c3ccccc3)N2[C@@H]1c1ccc(O)cc1 | 0.0344 | -0.0803 (inactive) | -0.00225 (inactive) | 0.712 (inactive) | -0.0696 (inactive) | -0.104 | 1.34 | 0.2 | 1 | -0.41
3 | CC(C)C(O)C1C=CC2C(=O)NC(=O)C2N1Nc1ccc(Cl)cc1Cl (stereo not given) | -0.0055 | -0.158 (inactive) | 0.0631 (inactive) | 0.246 (inactive) | 0.0675 (inactive) | -0.204 | -0.0791 | 0.41 | 0.794 | 0.292
4 | COc1cc2c(cc1OC)CN(C(=O)[C@@H]1[C@H]3C(=O)O[C@H](c4ccccc4)[C@H](c4ccccc4)N3[C@H](c3ccc(O)cc3)[C@@]13C(=O)Nc1ccccc13)CC2 | 0.33 | -4.24 (inactive) | -1.07 (inactive) | 0.685 (inactive) | -0.0307 (inactive) | 0.523 | 0.121 | 1.05 | 0.341 | 1.33
5 | CCCC[C@H]1OB(O)C[C@H]2C1=C(COC)Cn1c(=O)n(-c3ccccc3)c(=O)n12 | 0.0162 | 0.0344 (inactive) | -0.549 (inactive) | -0.327 (inactive) | 0.124 (inactive) | -0.333 | -0.182 | 0.0681 | 0.0861 | 0.948
6 | COCCOC(=O)N1C(=O)[C@@]2(c3cc(C#CCNC(N)=O)ccc31)[C@H](C(=O)Nc1nc3ccccc3s1)[C@H]1C(=O)O[C@H](c3ccccc3)[C@H](c3ccccc3)N1[C@@H]2c1ccc(OCCO)cc1 | 0.341 | 0.759 (inactive) | -0.609 (inactive) | -0.874 (inactive) | -0.274 (inactive) | 0.664 | 0.261 | -0.0017 | 0.452 | 0.969
7 | C=CC[C@@]12N=C(c3ccc(OCCCO)cc3)O[C@@H]1c1ccccc1N(C)C2=O | 1.25 | -4.44 (inactive) | -0.0229 (inactive) | 0.297 (inactive) | -0.845 (inactive) | 0.248 | 0.268 | -0.0951 | 0.713 | 1.42
8 | C=CCOC(=O)[C@H]1[C@@H]2C(=O)O[C@@H](c3ccccc3)[C@@H](c3ccccc3)N2[C@@H](c2ccc(OCCOC(=O)[C@H]3C[C@H]4C(=O)N[C@@H](CCCC[N+](C)(C)C)C(=O)N4[C@H]3c3ccc(O)cc3)cc2)[C@]12C(=O)Nc1ccc(I)cc12 | 0.232 | -0.326 (inactive) | -0.615 (inactive) | 0.415 (inactive) | -0.226 (inactive) | 0.134 | 0.0759 | 1.39 | -0.243 | 2.22
9 | O=C(NC1CC1)[C@@H]1c2ccccc2C(=O)N(Cc2ccccc2Cl)[C@H]1c1ccc(CO)cc1 | 0.201 | -2.67 (inactive) | -0.764 (inactive) | -0.0888 (inactive) | -1.69 (inactive) | 0.384 | 0.225 | 0.725 | 0.941 | 0.957
10 | CN1C(=O)C2C=CC(C(O)C#Cc3ccccc3)N(N3CCCCC3)C2C1=O (stereo not given) | 1.11 | 0.913 (inactive) | -0.686 (inactive) | 0.236 (inactive) | -0.516 (inactive) | 0.762 | 1.1 | 1.27 | 1.79 | 0.841
11 | CCOC(=O)C[C@H]1[C@H](OC(=O)c2ccc(C(=O)c3ccccc3)cc2)[C@@H](NC(=O)c2ccc3ccccc3c2)c2cc(OCCCO)ccc2N1C(=O)Cc1ccc(OC)cc1 | -0.354 | -0.132 (inactive) | -0.329 (inactive) | -0.635 (inactive) | -0.383 (inactive) | 0.271 | -0.102 | 1.08 | 0.16 | -0.006
12 | CC(C)C[C@@H]1NC(=O)[C@H](C(C)C)NC(=O)[C@@]23C(=O)N[C@@H](Cc4ccccc4)C2[C@H](C)[C@@]2(C)O[C@H]2C3/C=C/CC/C=C/CNC1=O (stereo not given in full) | 0.513 | -3.05 (inactive) | -1.07 (inactive) | -0.319 (inactive) | -1.23 (inactive) | 0.186 | 0.399 | 0.356 | 0.0386 | 1.71
13 | C=C(CCCC)C(=O)CC[C@@H](OC(=O)c1ccccc1-c1ccccc1C(=O)O)c1ccc(OCCO)cc1 | 0.27 | 0.142 (inactive) | -0.385 (inactive) | -0.336 (inactive) | 1.8 (inactive) | -0.074 | -0.128 | 0.803 | 0.427 | 0.586
14 | CN(C)C(=O)[C@]1(Cc2ccccc2N=[N+]=[N-])N=C(c2ccc(OCCCO)cc2)O[C@@H]1c1ccccc1N=[N+]=[N-] | 0.46 | -4.48 (inactive) | -0.938 (inactive) | 0.0686 (inactive) | -1 (inactive) | 1.41 | -0.0162 | 1.49 | 0.799 | 0.428
15 | C#C[C@H](O[Si](C#Cc1ccc(Oc2ccccc2)cc1)(C(C)C)C(C)C)c1ccccc1 | 0.0942 | -0.868 (inactive) | -0.0203 (inactive) | 0.498 (inactive) | 1.7 (inactive) | 0.145 | -0.082 | 1.38 | 0.122 | 0.21
16 | C[C@H]1C2[C@H](Cc3ccccc3)NC(=O)[C@]23C(=O)N[C@H](Cc2ccccc2)C(=O)N2CCC[C@H]2C(=O)NC/C=C\C/C=C/C3[C@@H]2O[C@]12C (stereo not given in full) | 0.072 | -0.832 (inactive) | -1.44 (inactive) | 0.403 (inactive) | -0.399 (inactive) | 0.206 | -0.126 | 0.221 | 0.44 | 0.639
17 | CC(C)C[C@@H]1NC(=O)[C@@H]2C[C@H](C(=O)NCc3ccc(F)cc3)[C@H](c3cccc(OCCO)c3)N2C1=O | 1.9 | -0.119 (inactive) | -1.53 (inactive) | 0.826 (inactive) | -0.798 (inactive) | -0.443 | 0.286 | 0.265 | 1.3 | 1.75
18 | COc1cc(Br)cc(C(O)C2C=CC3C(=O)N(C)C(=O)C3N2N2CCCCC2)c1OC (stereo not given) | -0.274 | 0.4 (inactive) | -0.311 (inactive) | 0.822 (inactive) | 0.641 (inactive) | -0.39 | -0.016 | 0.167 | 0.0369 | -1.49
19 | C=CC[C@]1(C(=O)NCc2ccccc2)N=C(c2ccc(OCCCO)cc2)O[C@H]1c1ccccc1N=[N+]=[N-] | 0.713 | -3.2 (inactive) | -0.00841 (inactive) | 1.49 (inactive) | -0.967 (inactive) | 2.21 | -0.0468 | 0.818 | 0.787 | -0.231
20 | CCCCC(CC)C(O)C1C=CC2C(=O)N(Cc3ccccc3)C(=O)C2N1n1cnnc1 (stereo not given) | -0.205 | -0.114 (inactive) | 0.999 (inactive) | 0.127 (inactive) | 0.408 (inactive) | 0.124 | -0.166 | 0.17 | 0.606 | -0.405
21 | O=C1[C@@]23C=C(Br)[C@H](C[C@@H]2CCOC3)[C@@]12CO2 | -0.0248 | 0.35 (inactive) | 0.725 (inactive) | 0.221 (inactive) | 0.767 (inactive) | 0.365 | 0.0792 | 0.441 | 0.219 | 0.534
22 | CCOC(=O)C1=CC[C@@H](c2ccccc2)N(S(=O)(=O)c2ccc(C)cc2)[C@H]1c1ccccc1C | 0.572 | -2.81 (inactive) | -0.953 (inactive) | 0.0707 (inactive) | 0.285 (inactive) | 1.05 | -0.15 | 0.339 | 0.581 | -0.19
23 | COc1ccc(-c2cc3c(c(-c4ccc(Oc5ccccc5)cc4)n2)[Si](C(C)C)(C(C)C)OC3)cn1 | -0.394 | -1.11 (inactive) | -0.0233 (inactive) | -0.127 (inactive) | -0.0129 (inactive) | 0.114 | 0.038 | -0.664 | -0.336 | 1.08
24 | O=C1OCCC/C=C\[C@H]2OC34C=CCN(Cc5ccccc5)C(=O)[C@H]3N(CCCO)C(=O)[C@@H]4C12 (stereo not given in full) | -0.597 | -0.639 (inactive) | 2.87 (inactive) | 0.593 (inactive) | -0.59 (inactive) | -1.1 | -0.176 | -1.14 | -2.13 | -0.85
25 | C[N+](C)(C)CCCCNC(=O)[C@@H]1C[C@@H]2C(=O)N[C@@H](Cc3ccccc3)C(=O)N2[C@@H]1c1cccc(OCCO)c1 | 0.175 | -0.36 (inactive) | -0.314 (inactive) | -0.26 (inactive) | -0.471 (inactive) | -1.02 | -0.179 | 0.938 | 0.713 | 1.91
26 | C=C[C@H](CO)NS(=O)(=O)c1ccc(Br)cc1 | -0.269 | 0.116 (inactive) | 0.564 (inactive) | 0.643 (inactive) | 1.79 (inactive) | 0.257 | -0.159 | 0.0757 | -0.0632 | 0.156
